Assay outcomes from PubChem.
A selection: hits, their analogues and other compounds. The true share with any hit is near 2.5%.
Cruzain inh Det: inhibitors of Trypanosoma cruzi cruzain with detergent; P25779; purified cruzain, Z-FR-AMC fluorescence, 0.01% Triton; Potency, µM, actives largely listed as inhibitors; 0.43% of 200,000 active; also: nearly all actives have a fitted effect of over 40% in size
Target sequence (P25779 123-467 limits assumed): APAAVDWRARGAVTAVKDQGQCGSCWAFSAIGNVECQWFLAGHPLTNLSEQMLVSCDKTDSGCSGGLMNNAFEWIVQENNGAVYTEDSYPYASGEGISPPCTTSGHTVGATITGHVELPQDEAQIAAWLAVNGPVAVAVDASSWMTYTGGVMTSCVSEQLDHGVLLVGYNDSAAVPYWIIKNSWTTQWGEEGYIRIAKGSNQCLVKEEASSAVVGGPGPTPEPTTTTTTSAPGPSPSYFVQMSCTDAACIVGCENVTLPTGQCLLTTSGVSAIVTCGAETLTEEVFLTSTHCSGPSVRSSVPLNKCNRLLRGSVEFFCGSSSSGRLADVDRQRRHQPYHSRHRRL
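Cysteine protease activity tested under reducing, mildly acidic conditions (100 mM sodium acetate pH 5.5, 5 mM DTT) plus 0.01% Triton X-100. Cruzain 1.5 nM; substrate Z-FR-AMC 2 uM; 15 min compound preincubation at room temperature.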
Cruzain inh noDet: blocks cruzain activity in detergent-free assay; P25779; purified cruzain, Z-FR-AMC fluorescence, no detergent; Potency, µM, most hits filed as inhibitors; 2.3% of 200,000 active; AID 1476; also: nearly all actives have a fitted effect of over 40% in size
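Detergent-free condition (0.00005% Triton X-100) in acetate buffer pH 5.5 with DTT. 1.5 nM enzyme and compound were pre-mixed 15 min, then 2 uM Z-FR-AMC substrate added; reaction progress from fluorescence change between first and third reads (60 s).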
Large screens that a line does not name were inactive; ! = not confirmed by another sample. Calls follow the shape of the dose curve; as a rule, active = well fitted curve in the direction sought with a large enough effect; inconclusive = small, poorly fitted or top-dose-only effect, or another doubt; inactive = no such curve, though single readings can be large; an effect the other way counts as inactive or inconclusive.

Cc1ccc(-c2csc(NC(=S)NC(=O)c3cccs3)n2)cc1	Cruzain inh noDet 16µM
O=C(N/N=C/c1ccccc1)c1ccc(CN2C(=O)c3cccc4cccc2c34)cc1	none
CN1CCN(c2ccc(Cl)cc2NC(=O)c2ccc(S(=O)(=O)N(C)C)cc2)CC1	none
CCOc1ccc(CNC(=O)C2=Cc3cc(Br)ccc3OC2)cc1OC	Cruzain inh noDet inconclusive
Cc1nn2c(=O)cc(COC(=O)c3ccc(NC(=O)CCc4ccccc4)cc3)nc2s1	none
O=c1oc2cc(OCc3ccc(C(F)(F)F)cc3)ccc2cc1-c1ccccn1	none
CC(C)C(c1nnnn1C1CCCCC1)N1CCc2ccccc21 (configuration not stated)	none
CCOC(=O)c1c(NC(=O)CSc2ncnc3ccccc23)sc(C(C)=O)c1C	Cruzain inh noDet inconclusive
O=C(/C=C/c1ccc(Cl)cc1)NC(=S)Nc1ccc(N2CCOCC2)c(Cl)c1	Cruzain inh noDet inconclusive
COc1ccc(C(=O)Nc2cc(Cl)cc(Cl)c2)c(OC)n1	Cruzain inh noDet 12.6µM
O=C(CCS(=O)(=O)c1ccc(Br)cc1)Nc1ccc(Cl)c(C(F)(F)F)c1	none
O=C(CSc1ncc(CO)n1Cc1ccccc1)Nc1ccc(C(F)(F)F)cc1	none
O=c1c2ccccc2nc(SCc2ccc([N+](=O)[O-])cc2)n1CCCO	Cruzain inh noDet inconclusive
Nc1nonc1C(=O)NCCNCc1ccc(Cl)c(Cl)c1	none
Cc1ccc(S(=O)(=O)/N=C2/C=C(C3C(=O)CC(C)(C)CC3=O)C(=O)c3ccccc32)cc1	none
COc1ccccc1Cc1nc2ccccc2nc1SCC(=O)Nc1cc(Cl)ccc1OC	Cruzain inh noDet inconclusive
O=C(CCN1CCN(c2ccccc2F)CC1)Nc1ccccc1F	none
O=C(NNC(=O)c1cc2cc3ccccc3nc2s1)c1cccc(Cl)c1	Cruzain inh Det inconclusive, Cruzain inh noDet 25µM
CCOC(=O)c1c(O)[nH]c(=O)c(CC)c1C	none
CC(C)NC(=O)[C@@H]1C[C@H]1[C@@H](NC(=O)OCc1ccccc1)c1ccccc1	none
Cc1sc2nc(CN3CCCC3)nc(N3CCN(S(=O)(=O)c4cccs4)CC3)c2c1C	Cruzain inh noDet 16µM
COc1ccc(-c2ccc3c(N)c(C(=O)NCc4ccc(C)cc4)sc3n2)cc1	Cruzain inh Det 12.6µM, Cruzain inh noDet 15.8µM
Cc1c(C(=O)N2CCC(C)CC2)c(S(=O)(=O)NCc2ccc(Cl)cc2)c(C)n1C	none
COc1ccc(CCNC(=O)CSc2nnc(-c3ccc(C)cc3)c(-c3ccc(C)cc3)n2)cc1OC	none
CCN(c1ccccc1)c1cc(C)nc2nc(C)nn12	none
O=C(c1ccc2c(c1)N(Cc1cccc(Cl)c1)C(=O)c1ccccc1S2(=O)=O)N1CCc2ccccc21	Cruzain inh noDet 20µM
NC1=NC(=O)/C(=C\C=C\c2ccccc2)S1	Cruzain inh noDet inconclusive
Cn1c(=O)c(-c2cc(F)cc(F)c2)nc2cnc(Oc3ccccc3)nc21	none
Cc1ccccc1NS(=O)(=O)c1ccc2[nH]cc(C(=O)N3CCCC3)c(=O)c2c1	none
COc1cccc(C2=Nc3cccc4cccc(c34)N2)c1	Cruzain inh noDet 16µM
CCC1=Nc2cc(C(=O)NC3CCCC3)ccc2Sc2ccc(Cl)cc21	Cruzain inh noDet 7.9µM
Cc1ccc2nc(NC(=O)c3ccc(S(=O)(=O)N4CCCc5ccccc54)cc3)sc2c1	Cruzain inh noDet 6.31µM!
COc1cccc(NC(=O)C(Sc2nnc3ccccn23)c2ccccc2)c1 (configuration not stated)	none
COc1cc2nc(NCCc3ccccc3)n3nc(-c4cccnc4)nc3c2cc1OC	none
Cc1cccc(NC(=O)CN2C(=O)C3(SCC(=O)N3c3ccccc3)c3ccccc32)c1 (configuration not stated)	none
Cc1cccc(CNC(=O)C2CCN(S(=O)(=O)c3cccc4nonc34)CC2)c1	none
Cc1sc2nc(CSc3cccc(C(F)(F)F)c3)[nH]c(=O)c2c1C	Cruzain inh noDet 25µM
O=C(NCCc1ccc(Cl)cc1)c1cc2c(s1)-c1ccccc1OC2	Cruzain inh noDet inconclusive
Cc1cc(Br)c(OCc2ccc(C(=O)N/N=C3\CC(=O)CC(C)(C)C3)cc2)c(Br)c1	Cruzain inh noDet 10µM
COc1cc(CNC(=O)C2CCCCN2S(=O)(=O)c2ccc(F)cc2)cc(OC)c1OC (configuration not stated)	none
COc1cccc(/C=N/NC(=O)c2ccc(CN3c4cccc5cccc(c45)S3(=O)=O)cc2)c1	Cruzain inh noDet 20µM
O=C(NC(=S)Nc1ccccc1N1CCCC1)c1ccc(-c2cccc([N+](=O)[O-])c2)o1	Cruzain inh noDet 5.01µM
Cc1ccc(-c2nnn(CC(=O)NCC3CC3)n2)o1	none
COc1ccc2cc3cc(C(=O)N4CCN(Cc5ccc6c(c5)OCO6)CC4)oc3nc2c1	Cruzain inh Det 32µM
O=[N+]([O-])c1cc2c(c(CSc3nnc4ccccn34)c1)OCOC2	none
Cc1cccc(NC(=O)Cn2cc(S(=O)(=O)c3ccc(F)cc3)c(=O)c3cc4c(cc32)OCO4)c1	Cruzain inh noDet inconclusive
COc1cc2c(cc1NC(=O)CSc1nc3cc(Cl)ccc3s1)oc1ccccc12	Cruzain inh noDet 7.9µM
Cc1nc2cc(-c3ccccc3)nn2c(C)c1CCC(=O)NCc1cccc(Cl)c1	none
CC(=O)c1c(C)n(-c2ccc(C)cc2)c2ccc(OC(=O)COc3ccccc3)cc12	none
COc1ccc(Cl)cc1-c1nc(-c2ccc(Br)o2)no1	Cruzain inh noDet 7.9µM
CCN(CCCNC(=O)c1ccc(Sc2ccc(F)cc2)c(NC(C)=O)c1)c1ccccc1	none
COc1ccccc1CNc1ccc(-c2nc(C)no2)cc1[N+](=O)[O-]	Cruzain inh noDet 20µM
CCOC(=O)c1sc(-c2ccc(Br)cc2)cc1N	none
Cc1ccc(NC(=O)CC2Nc3ccccc3NC2=O)cc1Cl (configuration not stated)	Cruzain inh Det inconclusive, Cruzain inh noDet 25.1µM
NC1=N[C@H](c2ccc(Cl)cc2)N(c2ccc(S(=O)(=O)Nc3ncccn3)cc2)C(N)=N1	none
COc1cc(OC)c(NC(=O)c2nnn(Cc3ccc(C)cc3)c2N)cc1Cl	none
CCc1ccc(CN2CCc3nc(Nc4ccc5c(c4)OCCO5)ncc3C2)cc1	none
CSCC[C@H](NC(=O)c1cc([N+](=O)[O-])ccc1Cl)c1nc2ccccc2[nH]1	Cruzain inh Det 22.4µM
O=C(COC(=O)c1cccs1)Nc1ccccc1	none
O=C1CC(c2ccccc2Cl)Cc2c1cnn2-c1nc2ccccc2s1 (configuration not stated)	Cruzain inh noDet 12.6µM
COc1ccc(NC(=O)Cc2noc3ccc(C)cc23)cc1Cl	Cruzain inh Det inconclusive, Cruzain inh noDet 25µM
CCCCN1CCc2nc(N3CCN(c4ncccn4)CC3)ncc2C1	none
Cc1cc(C)n(-c2ccc(C(=O)OCn3nnc4ccccc4c3=O)cc2)n1	none
Cc1cc(C)n(-c2cc(N3CCN(S(=O)(=O)c4ccc(Br)cc4)CC3)ccc2[N+](=O)[O-])n1	Cruzain inh noDet inconclusive
COc1ccc(C2c3c(n(C)c4ccccc34)C(=O)N2CC(=O)Nc2ccccc2Cl)cc1 (configuration not stated)	Cruzain inh noDet inconclusive
O=C(Nc1nc2c(s1)CCCC2)c1cccc(S(=O)(=O)N2CCCc3ccccc32)c1	Cruzain inh noDet 25.1µM
CC1Cc2ccccc2N1Cc1nc2cc(C(F)(F)F)ccc2c(=O)[nH]1 (configuration not stated)	Cruzain inh noDet 25.1µM
COc1ccc(C(=O)NCc2ccc3c(c2)CCN3C(=O)c2ccccc2)cc1	none
